This note sets out measurements from PubChem BioAssay.

Structures are written as SMILES. Active and inactive are the calls of the source.

Test [1] relates to PRMT1 (protein arginine N-methyltransferase 1). In words: PRMT1 binders on small-molecule microarrays, primary screen, biochemical, small-molecule microarray, 635 nm fluorescence (AID 1088).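 Note: binding of Prmt1 protein to compounds spotted on small-molecule microarray slides.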 The note with it: small-molecule microarray binding, higher = more signal.
Test [2] is described as follows: yeast growth modulation, basal conditions, primary screen, YJM789 clinical isolate, OD600, 24 h (AID 1089).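 Note: growth of clinical yeast isolate S. cerevisiae YJM 789 seeded 1000 cells per well; test concentration not given here.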 The note with it: S. cerevisiae YJM789 growth, higher = more signal, called active from +8 up or from −8 down.
The nature of test [3]: fission yeast growth modulation, primary screen, strain 972, OD600, 24 h, no modulator (AID 1090).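 Note: basal condition with compound alone and no growth modifier present; test concentration not given here.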 The note with it: S. pombe 972 growth, higher = more signal, called active from +8 up or from −8 down.
The nature of test [4]: S. cerevisiae growth modulation with rapamycin, primary screen, strain BY4716, OD600, 96 h (AID 1091). Note: test concentration not given here. To be noted: higher = more signal, called active from +8 up or from −8 down.
For test [5], the target named is Torsin-1A-interacting protein 2 (Homo sapiens) (UniProt Q8NFQ8). Put plainly: LULL1 binders on small-molecule microarray, primary screen, cell lysate, human LULL1 lysate, 635/667 nm fluorescence (AID 1092).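 Note: probe is lysate of COS7 cells overexpressing human LULL1; score merges per-feature 667 nm fluorescence with signal-to-noise.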 The note with it: hLULL1 lysate binding, 635 nm fluorescence, higher = more signal.
A short description of test [6]: E. coli growth modulation, two-sided OD650, primary screen, E. coli filamentation project, strain DRC41, 24 h (AID 1093).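 Note: MC1000 strain lacking acrAB efflux and sulA so SOS filamentation is blocked; test concentration not given here.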 To be noted: OD650, 24 h, higher = more signal, called active from +8 up or from −8 down.
Test [7] is described as follows: small-molecule microarray binders of probe aLefty2, primary screen, biochemical, biotinylated probe, 635/667 nm fluorescence (AID 1094).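 Note: score merges spot fluorescence near 667 nm with spot signal-to-noise ratio.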 To be noted: higher = more signal.
Test [8] concerns Noggin (protein binding on small-molecule microarray). Put plainly: Noggin binders on small-molecule microarray, primary screen, biochemical, 635/667 nm fluorescence (AID 1095).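 Note: score merges 667 nm feature fluorescence with signal to noise over triplicate slides.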 The note with it: 635 nm fluorescence, higher = more signal.
Test [9] addresses Neurogenic locus notch homolog protein 3 (Homo sapiens) (UniProt Q9UM47). In words: NOTCH3 binders on small-molecule microarray, primary screen, biochemical, 635/667 nm fluorescence (AID 1096). The note with it: NOTCH3 binding, 635 nm fluorescence, higher = more signal.
Test [10] in a line: small-molecule microarray binders of probe aEGFR, primary screen, biochemical, biotinylated probe, 635/667 nm fluorescence (AID 1097).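 Note: probe is a biotinylated anti-EGFR antibody binding compounds printed on slides; score combines fluorescence near 667 nm and signal to noise of each spot.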 To be noted: higher = more signal.
The test system of test [11] is Plasmodium falciparum Sir2 (PF13_0152, Sir2A). In words: pfSir2 binders on small-molecule microarrays, primary screen, biochemical, small-molecule microarray, 635 nm fluorescence (AID 1098).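 Note: score merges spot fluorescence intensity with its signal-to-noise ratio.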 To be noted: small-molecule microarray binding, fluorescence 635 nm; higher = more signal.
A short description of test [12]: small-molecule microarray binders of probe aDKK1, primary screen, biochemical, biotinylated probe, 635/667 nm fluorescence (AID 1099).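 Note: score merges 667nm spot fluorescence with signal to noise across triplicate slides; reference of the scale not given here.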 To be noted: higher = more signal.
A short description of test [13]: small-molecule microarray binders of probe aCHRDL2, primary screen, biochemical, biotinylated probe, 635/667 nm fluorescence (AID 1100). The note with it: higher = more signal.
Test [14] in a line: splicing luciferase reporter signal modulators, primary screen, spliceosome inhibition project, cell-based, HEK293, splice +/- reporter (AID 1101).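 Note: HEK293 cells carrying a splicing-competent luciferase reporter gene; test concentration not given here.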 The note with it: luminescence, 24 h, higher = more signal, called active from +8 up or from −8 down. In general terms: Reporter assays use an easily measured gene product as a stand-in for the process of interest.
Test [15] has as its target Fibroblast growth factor 10 (Homo sapiens) (UniProt O15520). In words: FGF10 binders on small-molecule microarrays, primary screen, biochemical, small-molecule microarray, 635 nm fluorescence (AID 1102). The note with it: FGF10 binding, fluorescence 635 nm, higher = more signal.
The subject of test [16] is glycogen synthase kinase-3 (GSK3A per assay name; protocol says GSK3B). Put plainly: GSK3 binders on small-molecule microarrays, primary screen, biochemical, small-molecule microarray, 635 nm fluorescence, GSK3A (AID 1103). Note: the record names both GSK3A and GSK3B. The note with it: small-molecule microarray binding, fluorescence 635 nm; higher = more signal.
Test [17] has as its target Epidermal growth factor receptor (Homo sapiens) (UniProt P00533). Put plainly: EGFR binders on small-molecule microarrays, primary screen, biochemical, small-molecule microarray, 635 nm fluorescence (AID 1104).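 Note: score merges 667 nm emission intensity with spot signal to noise over triplicate slides.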 The note with it: EGFR binding, higher = more signal.
Test [18] deals with Follistatin-related protein 3 (Homo sapiens) (UniProt O95633). Put plainly: FSTL3 binders on small-molecule microarrays, primary screen, biochemical, small-molecule microarray, 635 nm fluorescence (AID 1105).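 Note: score merges emission near 667 nm and signal to noise per printed spot across three slides.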 To be noted: FSTL3 binding, higher = more signal.
Test [19] deals with Dickkopf-related protein 1 (Homo sapiens) (UniProt O94907). Put plainly: DKK1 binders on small-molecule microarrays, primary screen, biochemical, small-molecule microarray, 635 nm fluorescence scan (AID 1106).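 Note: score merges emission near 667 nm with signal to noise over three replicate slides.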 The note with it: DKK1 binding, higher = more signal.
The subject of test [20] is Inhibin beta A chain (activin A). In words: INHBA (activin A) binders on microarrays, primary screen, biochemical, small-molecule microarray, 635 nm fluorescence scan (AID 1107).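 Note: mouse activin A protein probed at 4.33 µg/mL on printed slides; score merges bound-protein fluorescence near 667 nm with spot signal-to-noise.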 The note with it: small-molecule microarray binding, higher = more signal.

Sequence of Epidermal growth factor receptor (Homo sapiens) (P00533 whole entry, looked up): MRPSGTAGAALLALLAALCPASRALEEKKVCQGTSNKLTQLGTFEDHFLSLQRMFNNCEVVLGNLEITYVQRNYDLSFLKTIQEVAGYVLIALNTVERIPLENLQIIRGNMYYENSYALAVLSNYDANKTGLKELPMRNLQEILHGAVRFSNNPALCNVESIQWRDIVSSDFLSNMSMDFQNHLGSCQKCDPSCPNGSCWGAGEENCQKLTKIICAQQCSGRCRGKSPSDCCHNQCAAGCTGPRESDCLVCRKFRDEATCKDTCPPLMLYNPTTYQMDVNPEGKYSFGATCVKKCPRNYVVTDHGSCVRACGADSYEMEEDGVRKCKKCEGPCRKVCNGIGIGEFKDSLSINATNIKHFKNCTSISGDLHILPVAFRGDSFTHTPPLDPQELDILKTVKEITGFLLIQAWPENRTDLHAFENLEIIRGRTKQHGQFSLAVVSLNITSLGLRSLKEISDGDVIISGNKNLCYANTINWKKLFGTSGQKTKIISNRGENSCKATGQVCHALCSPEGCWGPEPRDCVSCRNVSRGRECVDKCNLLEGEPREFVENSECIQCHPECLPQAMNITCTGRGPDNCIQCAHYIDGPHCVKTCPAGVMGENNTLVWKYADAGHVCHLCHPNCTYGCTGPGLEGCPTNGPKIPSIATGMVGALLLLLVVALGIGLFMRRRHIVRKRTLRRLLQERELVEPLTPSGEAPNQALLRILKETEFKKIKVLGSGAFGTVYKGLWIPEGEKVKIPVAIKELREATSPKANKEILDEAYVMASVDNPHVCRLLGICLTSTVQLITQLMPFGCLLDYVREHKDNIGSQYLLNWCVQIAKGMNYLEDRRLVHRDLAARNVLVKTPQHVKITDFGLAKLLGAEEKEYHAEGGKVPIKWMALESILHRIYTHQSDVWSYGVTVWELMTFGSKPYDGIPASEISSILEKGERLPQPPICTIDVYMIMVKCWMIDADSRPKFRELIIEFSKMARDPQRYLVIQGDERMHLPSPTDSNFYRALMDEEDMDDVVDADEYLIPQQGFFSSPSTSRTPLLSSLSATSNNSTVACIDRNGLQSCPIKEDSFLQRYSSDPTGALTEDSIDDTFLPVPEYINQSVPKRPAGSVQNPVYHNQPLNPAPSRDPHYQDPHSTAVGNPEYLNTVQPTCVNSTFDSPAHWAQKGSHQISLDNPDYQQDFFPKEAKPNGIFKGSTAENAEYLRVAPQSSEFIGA
Sequence of Neurogenic locus notch homolog protein 3 (Homo sapiens) (Q9UM47 whole entry, looked up): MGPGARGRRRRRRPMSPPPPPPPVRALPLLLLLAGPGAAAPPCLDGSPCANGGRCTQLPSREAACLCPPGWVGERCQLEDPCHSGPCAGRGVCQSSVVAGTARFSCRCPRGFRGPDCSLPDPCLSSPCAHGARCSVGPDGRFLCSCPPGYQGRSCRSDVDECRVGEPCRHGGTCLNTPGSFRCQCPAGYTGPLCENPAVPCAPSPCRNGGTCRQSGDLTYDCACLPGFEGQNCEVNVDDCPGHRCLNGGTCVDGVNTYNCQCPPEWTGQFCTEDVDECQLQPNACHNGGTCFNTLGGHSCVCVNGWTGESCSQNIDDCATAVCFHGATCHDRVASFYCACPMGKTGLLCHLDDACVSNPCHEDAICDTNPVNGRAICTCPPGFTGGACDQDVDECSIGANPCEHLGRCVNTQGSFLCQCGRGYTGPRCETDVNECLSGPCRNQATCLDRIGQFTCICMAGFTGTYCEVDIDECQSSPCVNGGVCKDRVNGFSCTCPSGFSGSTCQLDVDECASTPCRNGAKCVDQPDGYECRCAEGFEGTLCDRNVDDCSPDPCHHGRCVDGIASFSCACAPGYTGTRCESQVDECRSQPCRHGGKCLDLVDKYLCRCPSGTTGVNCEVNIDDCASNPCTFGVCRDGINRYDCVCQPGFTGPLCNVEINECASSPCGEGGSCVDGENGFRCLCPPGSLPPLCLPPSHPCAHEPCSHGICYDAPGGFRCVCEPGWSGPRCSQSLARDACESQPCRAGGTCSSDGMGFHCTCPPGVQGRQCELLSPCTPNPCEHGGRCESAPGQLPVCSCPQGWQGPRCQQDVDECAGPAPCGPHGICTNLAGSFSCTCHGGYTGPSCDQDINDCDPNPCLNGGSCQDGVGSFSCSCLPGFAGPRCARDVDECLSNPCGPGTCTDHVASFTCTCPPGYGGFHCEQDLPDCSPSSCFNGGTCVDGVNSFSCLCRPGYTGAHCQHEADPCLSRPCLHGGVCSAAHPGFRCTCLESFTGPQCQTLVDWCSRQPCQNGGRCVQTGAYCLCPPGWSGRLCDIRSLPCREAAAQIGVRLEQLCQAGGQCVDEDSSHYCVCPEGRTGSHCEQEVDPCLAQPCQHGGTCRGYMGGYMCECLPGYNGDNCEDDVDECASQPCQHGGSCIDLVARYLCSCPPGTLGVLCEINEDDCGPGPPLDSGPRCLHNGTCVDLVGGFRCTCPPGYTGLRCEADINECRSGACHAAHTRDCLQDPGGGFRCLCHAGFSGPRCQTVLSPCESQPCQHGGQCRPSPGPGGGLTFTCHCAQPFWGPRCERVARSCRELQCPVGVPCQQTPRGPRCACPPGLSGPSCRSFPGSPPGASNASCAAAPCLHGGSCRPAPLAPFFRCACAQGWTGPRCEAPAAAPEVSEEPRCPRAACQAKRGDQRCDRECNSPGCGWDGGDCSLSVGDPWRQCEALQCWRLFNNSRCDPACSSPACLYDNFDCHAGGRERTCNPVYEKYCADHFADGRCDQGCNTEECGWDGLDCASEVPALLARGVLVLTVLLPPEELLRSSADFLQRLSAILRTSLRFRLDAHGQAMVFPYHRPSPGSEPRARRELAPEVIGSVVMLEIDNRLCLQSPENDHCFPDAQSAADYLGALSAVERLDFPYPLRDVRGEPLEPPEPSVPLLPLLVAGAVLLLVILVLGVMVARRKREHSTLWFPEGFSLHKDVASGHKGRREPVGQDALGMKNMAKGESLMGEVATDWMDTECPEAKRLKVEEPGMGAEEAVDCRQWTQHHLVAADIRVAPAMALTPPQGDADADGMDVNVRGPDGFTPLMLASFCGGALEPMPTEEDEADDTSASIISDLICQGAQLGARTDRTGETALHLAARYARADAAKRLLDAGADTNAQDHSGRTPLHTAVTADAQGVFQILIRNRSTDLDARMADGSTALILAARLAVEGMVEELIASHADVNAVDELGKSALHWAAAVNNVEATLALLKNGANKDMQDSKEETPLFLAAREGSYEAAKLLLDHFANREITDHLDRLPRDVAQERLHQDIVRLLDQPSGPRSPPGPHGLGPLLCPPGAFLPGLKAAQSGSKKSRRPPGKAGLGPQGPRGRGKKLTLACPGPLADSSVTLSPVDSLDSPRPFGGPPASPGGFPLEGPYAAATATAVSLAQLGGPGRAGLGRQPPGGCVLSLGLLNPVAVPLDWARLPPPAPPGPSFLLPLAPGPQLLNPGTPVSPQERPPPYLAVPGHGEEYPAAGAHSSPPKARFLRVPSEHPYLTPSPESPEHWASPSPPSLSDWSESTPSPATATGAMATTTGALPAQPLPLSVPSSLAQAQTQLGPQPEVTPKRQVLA
Sequence of Fibroblast growth factor 10 (Homo sapiens) (O15520 whole entry, looked up): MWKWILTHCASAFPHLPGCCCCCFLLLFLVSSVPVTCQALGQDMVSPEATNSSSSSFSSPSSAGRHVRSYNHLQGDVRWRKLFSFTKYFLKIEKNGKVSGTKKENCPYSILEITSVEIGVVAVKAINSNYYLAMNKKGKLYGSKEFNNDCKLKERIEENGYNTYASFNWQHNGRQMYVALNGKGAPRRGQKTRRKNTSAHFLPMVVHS
Sequence of Follistatin-related protein 3 (Homo sapiens) (O95633 whole entry, looked up): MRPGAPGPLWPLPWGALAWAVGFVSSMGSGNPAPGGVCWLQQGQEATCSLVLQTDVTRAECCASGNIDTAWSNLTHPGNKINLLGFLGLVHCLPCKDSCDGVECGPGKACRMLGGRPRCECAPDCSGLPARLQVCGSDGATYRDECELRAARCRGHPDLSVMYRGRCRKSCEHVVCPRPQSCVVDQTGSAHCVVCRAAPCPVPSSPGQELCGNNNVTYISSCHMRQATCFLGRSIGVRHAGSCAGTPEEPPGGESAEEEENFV
Sequence of Dickkopf-related protein 1 (Homo sapiens) (O94907 whole entry, looked up): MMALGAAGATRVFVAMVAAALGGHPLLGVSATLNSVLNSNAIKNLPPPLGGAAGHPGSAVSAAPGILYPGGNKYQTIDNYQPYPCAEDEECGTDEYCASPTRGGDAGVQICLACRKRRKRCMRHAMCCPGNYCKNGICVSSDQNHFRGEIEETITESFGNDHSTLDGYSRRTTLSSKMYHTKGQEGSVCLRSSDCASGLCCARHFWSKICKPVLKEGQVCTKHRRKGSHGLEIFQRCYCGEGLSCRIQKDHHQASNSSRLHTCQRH
Sequence of Torsin-1A-interacting protein 2 (Homo sapiens) (Q8NFQ8 whole entry, looked up): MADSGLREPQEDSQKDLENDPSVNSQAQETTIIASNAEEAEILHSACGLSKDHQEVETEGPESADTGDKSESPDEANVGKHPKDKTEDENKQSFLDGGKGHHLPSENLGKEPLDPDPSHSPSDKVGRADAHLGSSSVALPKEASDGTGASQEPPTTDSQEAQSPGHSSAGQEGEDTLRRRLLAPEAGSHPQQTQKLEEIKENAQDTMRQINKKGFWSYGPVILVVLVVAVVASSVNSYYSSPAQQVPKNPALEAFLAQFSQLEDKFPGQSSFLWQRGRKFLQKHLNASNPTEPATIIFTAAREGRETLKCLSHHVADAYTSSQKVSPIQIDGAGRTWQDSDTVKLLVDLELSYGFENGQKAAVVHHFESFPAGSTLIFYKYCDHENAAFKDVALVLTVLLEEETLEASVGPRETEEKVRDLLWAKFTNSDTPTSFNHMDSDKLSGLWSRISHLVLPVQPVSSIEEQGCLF

Regarding `CN1C2C=C(c3ccc(CO)cc3)C(C3C(=O)N(C(N)=O)C(=O)C32)C1c1cccs1` (stereo not given), the composite z-score in test [1] was 0.4; in test [5], 0.813; in test [7], -0.0774; in test [8] it was 0.198; in test [9], -0.25; in test [10], -0.0798. Further, the composite z-score in [11] is 1.41; in [12] it was -0.0009; in test [13], 0.549; in test [15], 0.25; in test [16], -0.148; in test [17] it was 0.136. The values for the composite z-score in [18], in [19] and in test [20] were -0.623, -0.72 and 1.02, respectively. The z-score in [2] was 0.697 (inactive); in test [3], -1.74 (inactive); in test [4], 1.21 (inactive); in test [6], 1.22 (inactive); in test [14] it was -0.795 (inactive).

As to `COC(=O)[C@@]1(Cc2ccccc2CN=[N+]=[N-])N=C(c2ccc(OCCCO)cc2)O[C@H]1c1ccccc1N=[N+]=[N-]`, the composite z-score is 1.42 in test [1]; 2.18 in test [5]; -0.184 in test [7]; 0.0678 in test [8]; 0.698 in test [9]; -0.0372 in test [10]. Besides, the composite z-score in test [11] was 1.31; in test [12], 0.244; in test [13] it was 0.973; in test [15] it was 0.752; in [16], -0.381; in [17], -0.0185. Further, the values for the composite z-score in test [18], in test [19] and in [20] were -0.0661, -0.608 and 0.948, respectively. In addition, the z-score in test [2] was 0.763 (inactive); in test [3], 2.17 (inactive); in test [4], 36 (active); in test [6] it was 0.0738 (inactive); in test [14], -0.298 (inactive).

Consider `C[C@@H]1C=CCC(=O)OC[C@H]2O[C@@H](C=C[C@@H]2O)[C@H](C)C=CCC(=O)OC[C@H]2O[C@H]1C=C[C@@H]2O`, for which the composite z-score in [1] was 1.06; in [5], -0.552; in test [7], -0.0196; in test [8], 1.37; in test [9] it was 1; in test [10], 0.0779. In addition, the composite z-score in [11] was 0.489; in [12], -0.384; in test [13], -1.67; in test [15], 1.22; in [16], 1.18; in test [17], 1.41. The composite z-score is 1.47 in test [18], 2.11 in test [19] and 1.16 in [20]. The z-score was -2.14 (inactive) in test [2]; -2.87 (inactive) in [3]; -1.09 (inactive) in test [4]; 0.332 (inactive) in [6]; -2.62 (inactive) in test [14].

For the molecule `C=CCOC(=O)[C@@H]1[C@H]2C(=O)O[C@H](c3ccccc3)[C@H](c3ccccc3)N2[C@H](c2ccc(OCCOC(=O)[C@H]3C[C@H]4C(=O)N5CCC[C@H]5C(=O)N4[C@H]3c3ccc(O)cc3)cc2)[C@@]12C(=O)Nc1ccccc12`, the composite z-score in test [1] turned out to be 1.51; in test [5], 1.44; in test [7] it was 0.239; in test [8], 0.684; in test [9], 0.695; in test [10], 0.0459. The composite z-score in test [11] is 1.04; in test [12] it was 0.264; in test [13] it was 0.573; in test [15], 0.883; in [16], 1.18; in [17], 0.689. The values for the composite z-score in test [18], in test [19] and in test [20] were 1.34, 0.921 and 0.668, respectively. The z-score is -0.0259 (inactive) in [2]; -0.766 (inactive) in [3]; 2.42 (inactive) in [4]; 2.52 (inactive) in test [6]; -1.3 (inactive) in test [14].

As to `O=C/C=C/c1ccc(/C=C/c2ccccc2)cc1`, the composite z-score in test [1] is -0.742; in test [5], -0.917; in test [7] it was 0.0262; in test [8] it was -0.43; in test [9] it was -1.2; in test [10], -0.225. For the same molecule, the composite z-score was -0.636 in [11]; -0.287 in [12]; 0.616 in [13]; -0.77 in test [15]; -0.386 in [16]; 0.193 in test [17]. The results for the composite z-score in test [18], in test [19] and in test [20] were 0.233, -0.278 and 1.47, respectively. Also, the z-score in test [2] was -2.92 (inactive); in [3], -19.7 (active); in test [4], -1.59 (inactive); in [6], 1.51 (inactive); in [14], -0.653 (inactive).
